From PubChem
Tau fluor cs = counter-screen for tau fibril formation inhibitors; tau K18 P301L Alexa594 fluorescence, heparin fibrillization; Potency, µM (titrated, usually from 57.7 µM); 280,000 compounds, 0.93% hits; AID 1463; further: nearly all actives have a fitted effect of over 55% in size
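Human K18 P301L tau (15 uM unlabeled plus 0.24 uM Alexa 594-labeled, final) in 100 mM sodium acetate pH 7 was mixed with compound and 20 uM heparin and incubated 6 hr at 37 C.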
Tau fibril FP = blocks human tau fibril formation measured by polarization. P10636. K18 P301L tau heparin fibrillization, Alexa594 FP, 6 h. Potency, µM (highest dose often 57.7 µM), hits mostly inhibitors. 280,000 compounds, 0.39% hits. AID 1468; further: nearly all actives have a fitted effect of over 55% in size
Target sequence (P10636 561-689 P618L limits assumed): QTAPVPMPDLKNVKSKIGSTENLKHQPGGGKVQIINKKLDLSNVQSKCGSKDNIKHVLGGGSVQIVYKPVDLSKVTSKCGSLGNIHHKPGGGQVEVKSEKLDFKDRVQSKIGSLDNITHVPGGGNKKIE
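K18 P301L tau (15 uM unlabeled/0.24 uM Alexa 594-labeled, final) + compound + heparin 20 uM final; 100 mM NaOAc pH 7; 6 hr 37 C; ThT 30 uM final added, 1 hr RT; FP ex 555/em 632 nm.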
KDM4E inh = inhibitors of human JMJD2E histone demethylase | JMJD2E catalytic domain, FDH-coupled NADH fluorescence (FDH is formaldehyde dehydrogenase) | Potency, µM (series often up to 57.1 µM), hits mostly inhibitors | 230,000 compounds, 1.6% hits | AID 2147; active means well fitted inhibition curve with a large enough effect, not every such curve was filed as active; inconclusive means small, poorly fitted or top-dose-only effect, or another doubt; inactive means no such curve, though single readings can be large or run the other way; further: nearly all actives have a fitted effect of over 50% in size
Target sequence (B2RXH2 1-337 limits assumed): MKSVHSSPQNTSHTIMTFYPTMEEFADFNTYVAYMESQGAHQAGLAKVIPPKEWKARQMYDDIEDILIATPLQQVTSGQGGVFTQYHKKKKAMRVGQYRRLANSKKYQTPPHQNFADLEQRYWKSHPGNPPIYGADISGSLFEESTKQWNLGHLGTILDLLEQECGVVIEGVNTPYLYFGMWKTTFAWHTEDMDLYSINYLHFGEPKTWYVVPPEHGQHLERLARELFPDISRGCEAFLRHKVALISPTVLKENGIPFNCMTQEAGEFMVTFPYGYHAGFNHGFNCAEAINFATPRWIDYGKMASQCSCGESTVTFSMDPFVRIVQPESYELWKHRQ
FBPA coupling cs = coupling enzyme interference in Giardia aldolase counter-screen; coupling enzyme system counterscreen, AmpLite Red fluorescence; activity change, negative = inhibition, % at 58.2 µM, hits read low; 290,000 compounds, 0.67% hits; AID 2472; in the data active means activity change below about -30%
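First, compound is pin-transferred into glyceraldehyde-3-phosphate coupling-enzyme reagent at 57.5 uM final and held 10 min at RT. Next, substrate, coupling system and AmpLite Red are added. After 20 min RT, fluorescence (525/598 nm) is read.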
Tau fibril ThT = blocks human tau fibril formation measured by thioflavin T; P10636; recombinant tau K18 P301L (four-repeat tau fragment), heparin-induced fibrillization, ThT fluorescence; Potency, µM (highest dose often 57.4 µM), usual class: inhibitors; 270,000 compounds, 2.1% hits; AID 1460; further: nearly all actives have a fitted effect of over 55% in size
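Heparin-induced fibrillization of the P301L-mutant K18 repeat-domain fragment of human tau was followed by ThT binding in quantitative high-throughput format.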
Sfp PPTase inh = blocks B. subtilis Sfp PPTase activity | Biochemical Sfp PPTase activity, qHTS | AID 1490 | 310,000 compounds, 3.5% hits | Potency, µM, most hits filed as inhibitors | Q9F4F7;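 further: the enzyme is Sfp with the accession as filed and its product quenches rhodamine fluorescence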
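Compounds were incubated with enzyme (final 15 nM) for 15 min at room temperature before substrate addition started the reaction. Fluorescence at 525 nm excitation, 598 nm emission was recorded immediately and after 30 minutes.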
Large screens that a line does not name were inactive; [ ] = dose if it differs, or a comment. Sampled rows, rich in hits. Any-hit rate of the full collection: about 5.3%. Unless noted, the call rests on the fitted dose curve; in most records, active means well fitted curve in the direction sought with a large enough effect; inconclusive means small, poorly fitted or top-dose-only effect, or another doubt; inactive means no such curve, though single readings can be large; an effect the other way counts as inactive or inconclusive.

COc1ccccc1N1CCN(/N=C/c2ccc(O)c(O)c2)CC1	Tau fluor cs inconclusive, KDM4E inh 28.2µM, Tau fibril ThT inconclusive, Sfp PPTase inh 22.4µM
C=C1/C(=C\C=C2/CCC[C@]3(C)C([C@H](C)CCCC(C)(C)O)CC[C@@H]23)C[C@@H](O)C[C@@H]1O (stereo partly specified)	Tau fibril FP inconclusive, Tau fibril ThT inconclusive (no result: KDM4E inh, FBPA coupling cs)
CC(C)C(NS(=O)(=O)c1c(Cl)cccc1Cl)C(=O)OCC(=O)c1c[nH]c2ccccc12 (stereo unspecified)	Tau fluor cs 8.9µM[quencher], Tau fibril FP inconclusive
CCOc1cc(C2CC(=O)NC3=C2C(=O)C(C(=O)OC)C(C)C3)cc(Cl)c1O (stereo unspecified)	none
COCCNC(=O)C(=O)NNC(=O)c1ccccc1OC	Sfp PPTase inh 79µM
Nc1ccc(/C=C/c2ccc3ncccc3c2)cc1	Tau fibril ThT 6.3µM
CC1CCCC(C)N1/N=C/c1cc(Br)c(O)c(Br)c1 (stereo unspecified)	Sfp PPTase inh 56.2µM
CCCCCNCC(=O)Nc1cccc(C(=O)Nc2cccc(C(F)(F)F)c2)c1	Tau fluor cs inconclusive, Tau fibril FP inconclusive, KDM4E inh inconclusive, Sfp PPTase inh 31.6µM
COC(=O)n1c(=S)oc2cc(Cl)ccc21	Sfp PPTase inh 25µM
CCOC(=O)CC1=NN(c2ccccc2)C(=O)/C1=C\c1ccc(N(C)C)cc1	Tau fluor cs inconclusive, Tau fibril ThT 25µM
O=C(c1ccc(CS(=O)c2ccccc2Cl)o1)N1CCN(c2ccccc2F)CC1 (stereo unspecified)	none (no result: KDM4E inh, FBPA coupling cs, Sfp PPTase inh)
CC(C)(C)OC(=O)NC(Cc1ccccc1)C(O)c1ccco1 (stereo unspecified)	none (no result: Tau fluor cs, Tau fibril FP, KDM4E inh, Tau fibril ThT)
O=C(/C=C/c1cccs1)Nc1ccncc1	none
O=C1c2c(O)cc(O)cc2OC(c2ccc(O)c(O)c2)C1O (stereo unspecified)	KDM4E inh 8.9µM, Tau fibril ThT inconclusive
Cc1ccc(C)n1-c1ccc(-c2ccn[nH]2)cc1	Tau fibril ThT inconclusive
CCCc1ccc(C(=O)O)cc1	none (no result: Tau fluor cs, Tau fibril FP, KDM4E inh, FBPA coupling cs, Tau fibril ThT)
CN1CCN(c2ncc3nc(CCc4ccccc4)c(=O)n(Cc4ccc(F)cc4)c3n2)CC1	none (no result: Tau fluor cs, Tau fibril FP, KDM4E inh, Tau fibril ThT)
O=C1CCC2S/C(=C/Nc3ccc(C(F)(F)F)cc3)C(=O)N12 (stereo unspecified)	Tau fluor cs inconclusive, Tau fibril ThT inconclusive, Sfp PPTase inh 22µM
CCN1/C(=C/C(C)=C/c2sc3ccccc3[n+]2CC)Sc2ccccc21	Tau fluor cs 0.45µM[fluorescent], Tau fibril FP inconclusive, Tau fibril ThT 1.6µM, Sfp PPTase inh 32µM
CCOC(=O)c1c(N2C(=O)C3C4C=CC(O4)C3C2=O)sc2c1CCCC2 (stereo unspecified)	Sfp PPTase inh 8.9µM
CCNC(=O)C1CCN(S(=O)(=O)c2ccc3c(c2)CCCN3C(C)=O)CC1	none (no result: KDM4E inh, FBPA coupling cs, Sfp PPTase inh)
Cc1ccc(S(=O)(=O)Nc2ccc(N=Nc3ccc(O)cc3)cc2)cc1	Tau fluor cs 18µM[quencher], Tau fibril FP inconclusive, Tau fibril ThT 14µM
CCOC(=O)Cn1c(=O)n(CC2CCCO2)c2nc(-c3c(F)cccc3Cl)nc(C(N)=O)c21 (stereo unspecified)	none (no result: KDM4E inh, FBPA coupling cs, Sfp PPTase inh)
COc1ccc(NC(=S)Nn2cnnc2)c(OC)c1	Sfp PPTase inh 18µM (no result: Tau fluor cs, Tau fibril FP, KDM4E inh, FBPA coupling cs, Tau fibril ThT)
COc1ccc(NC(=O)/C=C/c2ccc(Br)o2)cn1	KDM4E inh inconclusive, Tau fibril ThT inconclusive, Sfp PPTase inh 25µM
CCN(Cc1ccccc1)C(c1cc2cc(C)cc(C)c2[nH]c1=O)c1nnnn1CCOC (stereo unspecified)	KDM4E inh inconclusive
C/C(=C\C(=O)c1ccccc1)Nc1ccc(O)cc1	Tau fluor cs inconclusive, FBPA coupling cs -31.4, Tau fibril ThT inconclusive
Oc1ccc(-c2ccccc2)cc1CN1CCCCCC1	Sfp PPTase inh 89µM (no result: Tau fluor cs, Tau fibril FP, KDM4E inh, Tau fibril ThT)
O=c1ccn(Cc2ccccc2)c(=O)n1Cc1ccccc1	none
O=C(c1cccc(F)c1)N1CCC[C@@]2(CCN(c3ccccn3)C2)C1	none (no result: Tau fluor cs, Tau fibril FP, KDM4E inh, Tau fibril ThT)
COCCn1c(=O)c(-c2cn(C)c3ccccc23)nc2cnc(Oc3ccc(OC)cc3)nc21	none (no result: Tau fluor cs, Tau fibril FP, KDM4E inh, Tau fibril ThT)
Cc1nnc(SCC(=O)Nc2ccc(Br)cc2)[nH]c1=O	none (no result: KDM4E inh, FBPA coupling cs, Sfp PPTase inh)
Cc1ccc(NC(=O)Nc2nnc(N(C)Cc3ccccc3)s2)cc1	none (no result: KDM4E inh, FBPA coupling cs, Sfp PPTase inh)
O=C(CCN1CCc2ccccc2C1)c1ccc2c(c1)OCCO2	Sfp PPTase inh 44.7µM
CCCN1C(=O)/C(=C/c2cc(C)n(C)c2C)SC1=Nc1ccc(OCC)cc1	Tau fluor cs inconclusive, Tau fibril FP inconclusive, Tau fibril ThT inconclusive
CCC(=O)OCCNc1cc(Sc2nccn2C)c2nonc2c1[N+](=O)[O-]	Tau fluor cs inconclusive, Tau fibril ThT 4.5µM, Sfp PPTase inh inconclusive
O=C1CC(=O)N(Cc2ccco2)C(=S)N1	Tau fibril FP inconclusive, KDM4E inh inconclusive, Tau fibril ThT inconclusive, Sfp PPTase inh 22µM
O=C1c2ccccc2C(=O)c2cc(S(=O)(=O)Nc3cccc4cccnc34)ccc21	none (no result: Tau fluor cs, Tau fibril FP, KDM4E inh, Tau fibril ThT)
O=C(NC(c1ccccc1)c1ccccc1)c1ccc(Br)o1	none
Cc1ccc(Sc2cc(NCCCO)c([N+](=O)[O-])c3nonc23)cc1	none (no result: Tau fibril ThT)
CCOc1cccc(/C=N/NC(=S)Nc2ccccc2[N+](=O)[O-])c1O	Tau fluor cs inconclusive, Tau fibril FP inconclusive, KDM4E inh inconclusive, Tau fibril ThT inconclusive
CCCC[n+]1ccn(C2=C([O-])c3ccccc3C(=O)/C2=N\S(=O)(=O)c2ccc(Br)cc2)c1	FBPA coupling cs -59, Tau fibril ThT inconclusive
O=C(COC(=O)/C=C/c1ccco1)Nc1ccccc1	none
Cn1ccnc1C(=O)c1cc(SCC(=O)NCc2ccccc2)nc2ccccc12	Sfp PPTase inh 40µM
COc1cccc(CN2CCN(Cc3ccccc3C(F)(F)F)CC2)c1	Sfp PPTase inh 56µM (no result: Tau fluor cs, Tau fibril FP, KDM4E inh, Tau fibril ThT)
CC1=NN(c2ccccc2)C(=O)/C1=C/C=C/c1ccc(N(C)C)cc1	Tau fluor cs 2.5µM[quencher], Tau fibril FP inconclusive, Tau fibril ThT 2µM
CCN(C(=O)CSc1ncccn1)C1CCS(=O)(=O)C1 (stereo unspecified)	none (no result: Tau fluor cs, Tau fibril FP, KDM4E inh, FBPA coupling cs, Tau fibril ThT)
COc1cc2c(cc1OC)C1O[C@](CCCCN3C(=O)c4ccccc4C3=O)(C2)OC2=C1C(=O)OC1(CCCCC1)C2	none (no result: Tau fluor cs, Tau fibril FP, KDM4E inh, Tau fibril ThT)
O=C(O[C@@H]1Cc2c(O)cc(O)cc2OC1c1ccc(O)c(O)c1)c1cc(O)c(O)c(O)c1 (stereo partly specified)	Tau fluor cs 13µM[quencher], Tau fibril FP inconclusive, KDM4E inh 7.1µM, Tau fibril ThT 16µM, Sfp PPTase inh 50µM
